From paper PMC4336329 (PLoS ONE, 2015)
Out of some 310,000 compounds screened, about 14,000 (4.5%) showed an effect of 50% or more. Effects have a minus sign here. Only a selection was taken, and strong results are over-represented in it overall.

molecular target: human ether-à-go-go-related gene (hERG) potassium channel (human, UniProt Q12809); assay: primary screen, population patch clamp on CHO cells stably expressing hERG; higher = less effect of the substance
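Further: peak tail current of the secondary pulse compared with the same well before compound.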

Chain of human ether-à-go-go-related gene (hERG) potassium channel (Q12809 whole entry, looked up): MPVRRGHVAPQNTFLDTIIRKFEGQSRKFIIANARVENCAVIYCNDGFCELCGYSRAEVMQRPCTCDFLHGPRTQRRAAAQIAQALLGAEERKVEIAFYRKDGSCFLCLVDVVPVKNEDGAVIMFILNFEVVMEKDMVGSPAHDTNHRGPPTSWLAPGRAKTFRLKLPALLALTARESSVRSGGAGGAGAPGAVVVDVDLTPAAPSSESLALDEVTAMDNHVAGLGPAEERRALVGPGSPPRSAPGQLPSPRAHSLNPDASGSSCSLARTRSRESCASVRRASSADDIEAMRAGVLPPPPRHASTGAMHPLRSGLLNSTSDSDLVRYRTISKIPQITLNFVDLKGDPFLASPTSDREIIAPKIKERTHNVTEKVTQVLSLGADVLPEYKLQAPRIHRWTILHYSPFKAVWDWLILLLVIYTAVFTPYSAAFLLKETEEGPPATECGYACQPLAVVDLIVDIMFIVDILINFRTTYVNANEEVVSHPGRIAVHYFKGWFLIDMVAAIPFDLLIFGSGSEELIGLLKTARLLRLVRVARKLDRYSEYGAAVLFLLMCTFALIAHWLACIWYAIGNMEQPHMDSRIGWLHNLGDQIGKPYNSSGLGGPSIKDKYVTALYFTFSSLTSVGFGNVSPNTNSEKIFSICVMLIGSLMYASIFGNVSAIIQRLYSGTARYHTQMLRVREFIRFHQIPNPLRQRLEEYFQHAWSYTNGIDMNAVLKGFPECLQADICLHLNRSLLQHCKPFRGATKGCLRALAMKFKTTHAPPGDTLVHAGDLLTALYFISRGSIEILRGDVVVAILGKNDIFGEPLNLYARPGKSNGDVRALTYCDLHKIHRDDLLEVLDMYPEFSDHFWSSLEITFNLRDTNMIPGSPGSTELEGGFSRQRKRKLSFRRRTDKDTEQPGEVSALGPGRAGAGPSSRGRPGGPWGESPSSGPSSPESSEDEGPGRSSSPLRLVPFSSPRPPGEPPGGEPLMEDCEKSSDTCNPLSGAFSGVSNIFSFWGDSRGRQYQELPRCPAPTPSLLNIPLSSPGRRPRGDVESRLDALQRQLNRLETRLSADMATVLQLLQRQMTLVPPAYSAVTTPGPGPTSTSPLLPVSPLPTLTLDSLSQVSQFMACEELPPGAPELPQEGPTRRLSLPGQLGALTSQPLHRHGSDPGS

First: COc1ccc(CN2C(=O)c3ccccc3C2=O)cc1C(=O)N(C)CC(=O)Nc1c(C)cccc1C
Second: CCC(C)C(NC(=O)OCc1ccccc1)C(=O)OCN1C(=O)c2ccccc2C1=O (stereo not shown)
The “hERG current change (%, negative = inhibition) at 10uM” value of the first is lower: -16.7% for the first, -2.01% for the second.

First: CCOC(=O)C1(CCOc2ccccc2)CCN(Cc2cnc(C)[nH]2)CC1
Second: CCOC(=O)C1(CCOc2ccccc2)CCN(Cc2cnc(C)s2)CC1
The “hERG current change (%, negative = inhibition) at 10uM” value of the first is higher: -48.3% for the first, -62.4% for the second.

First: CCC(=O)Nc1cccc(NC(=O)c2ccc(C)cc2Cl)c1
Second: Cc1ccc(-c2csc(NC(=O)CCNC(=O)c3ccccc3Cl)n2)cc1
The “hERG current change (%, negative = inhibition) at 10uM” value of the first is higher: 34.5% for the first, 1.5% for the second.

Going from NC(=S)NNc1ccc(Cl)c(Cl)c1 to O=C(COC(=O)c1nc(Cl)ccc1Cl)Nc1ccc2c(c1)OCO2, the “hERG current change (%, negative = inhibition) at 10uM” value falls from 16.3% to -3.62%.

First: O=C(NCCCn1ccnc1)c1ccc(N2CCCCC2)c([N+](=O)[O-])c1
Second: Cl.O=C(NCCCn1ccnc1)c1ccc(N2CCCCCC2)c([N+](=O)[O-])c1
The “hERG current change (%, negative = inhibition) at 10uM” value of the first is lower: -71.7% for the first, -64% for the second.

Going from O=C(NCCCN1CCOCC1)c1ccc(N2CCCC2)c([N+](=O)[O-])c1 to Cc1ccc(C(=O)NCCCn2ccnc2)cc1[N+](=O)[O-], the “hERG current change (%, negative = inhibition) at 10uM” value rises from -16.8% to 4.53%.

Going from COc1ccc(C(=O)NCCCn2ccnc2)cc1[N+](=O)[O-] to Cl.O=C(NCCCn1ccnc1)c1ccc(S(=O)(=O)N2CCCCCC2)cc1, the “hERG current change (%, negative = inhibition) at 10uM” value rises from -8.22% to -7.07%.

Going from COc1ccc(/C=C(\NC(=O)c2ccccc2)C(=O)NCCC(=O)O)cc1 to O=C(O)CNC(=O)/C(=C\c1ccc2c(c1)OCO2)NC(=O)c1ccc(Br)cc1, the “hERG current change (%, negative = inhibition) at 10uM” value falls from 26.3% to 8.77%.

Going from Cc1cc(NC(=O)c2ccc3c(c2)OCCO3)ccc1NC(=O)c1ccco1 to O=C(Nc1ccc(C(=O)O)cc1)/C(=C/c1ccc2c(c1)OCO2)NC(=O)c1cccc(Br)c1, the “hERG current change (%, negative = inhibition) at 10uM” value falls from 8.5% to 7.25%.

Compared with COc1ccc(C(=O)NCC(=O)N/N=C/c2ccco2)cc1OC, COc1cc(SC)ccc1C(=O)N(CC(=O)Nc1ccccc1Br)Cc1ccco1 is lower in “hERG current change (%, negative = inhibition) at 10uM” value: 25.9% for the first, -10.4% for the second.

First: CCCc1ccc(OCCNC(=O)CC)cc1
Second: COC(=O)c1sc(NC(=O)COc2ccc(OC)cc2)nc1C
The “hERG current change (%, negative = inhibition) at 10uM” value of the first is lower: -10.9% for the first, 6.37% for the second.

Going from COC(=O)C1=CN(c2ccc(Cl)cc2)C=C(C(=O)OC)C1c1ccc([N+](=O)[O-])cc1 to O=C(Nc1ccccc1C(=O)NCc1cccnc1)c1cccc([N+](=O)[O-])c1, the “hERG current change (%, negative = inhibition) at 10uM” value falls from 16.2% to -1.36%.

Going from CCOc1ccc(C(C(=O)Nc2ccc(F)cc2)N(C(=O)Cn2nnc3ccccc32)C2CC2)cc1 (stereo not shown) to COc1ccc(C(C(=O)Nc2ccc(F)cc2)N(C(=O)Cn2nnc3ccccc32)C2CC2)cc1 (stereo not shown), the “hERG current change (%, negative = inhibition) at 10uM” value rises from -50.3% to -45.6%.

First: CCC(C)N(C(=O)Cn1nnc2ccccc21)C(C(=O)Nc1ccc(F)cc1)c1cccc(OC)c1 (stereo not shown)
Second: CS(=O)(=O)c1ccc(-c2cccc(NC(=O)COc3ccccc3)c2)nn1
The “hERG current change (%, negative = inhibition) at 10uM” value of the first is lower: -18.8% for the first, -3.45% for the second.

Compared with Cc1cccc(N(C(=O)c2nsc(Cl)c2Cl)C(C(=O)NC2CCCC2)c2ccc(O)cc2)c1 (stereo not shown), Cc1cccc(C(=O)Nc2ccccc2NC(=O)c2cccc(C)c2)c1 is higher in “hERG current change (%, negative = inhibition) at 10uM” value: -2.24% for the first, 8.24% for the second.

Going from N#CCO/N=C(\c1ccccc1)c1ccncc1 to CCOC(=O)Cc1cc(=O)n2[nH]c(-c3ccccc3)c(-c3ccccc3)c2n1, the “hERG current change (%, negative = inhibition) at 10uM” value falls from 18.1% to -18%.

Compared with CCNC(=O)/C(=C\c1ccc2c(c1)OCO2)NC(=O)c1ccc(Br)cc1, CCNC(=O)/C(=C/c1ccc2c(c1)OCO2)NC(=O)c1ccc(Br)cc1 is higher in “hERG current change (%, negative = inhibition) at 10uM” value: -69.7% for the first, -58.3% for the second.

Going from O=C(Nc1cccc(C(=O)O)c1)/C(=C/c1ccc2c(c1)OCO2)NC(=O)c1cccc(Br)c1 to C=CCNC(=O)/C(=C\c1ccc2c(c1)OCO2)NC(=O)c1ccc(Br)cc1, the “hERG current change (%, negative = inhibition) at 10uM” value falls from 7.35% to -30%.

First: CC1CC2=C(C(=O)O1)C(c1ccc(Cl)cc1)Nc1ccccc1N2 (stereo not shown)
Second: CCCN1C(=O)/C(=C/c2nc3ccccc3c(=O)[nH]2)c2ccccc21
The “hERG current change (%, negative = inhibition) at 10uM” value of the first is lower: -6.21% for the first, 1.75% for the second.

Going from CC1CCCCC1N1CCN(C(=O)c2cccc(F)c2)CC1.O=C(O)C(=O)O (stereo not shown) to O=C(CNC1CCCCC1)N1CCC2(CC1)OCCO2.O=C(O)C(=O)O, the “hERG current change (%, negative = inhibition) at 10uM” value rises from -17.5% to 21.4%.

First: Cc1c(O)c(S(=O)(=O)c2ccccc2)c(=O)n(-c2ccccc2)c1-c1ccccc1
Second: OC(CN1CCN(c2ccccc2)CC1)Cn1c2ccccc2c2ccccc21 (stereo not shown)
The “hERG current change (%, negative = inhibition) at 10uM” value of the first is lower: 3.84% for the first, 9.1% for the second.

First: OC(CN1CCCCC1)Cn1c2ccccc2c2cc(Br)ccc21 (stereo not shown)
Second: OC(CN1CCCCC1)Cn1c2ccccc2c2ccccc21 (stereo not shown)
The “hERG current change (%, negative = inhibition) at 10uM” value of the first is lower: -33.1% for the first, 3.16% for the second.

First: Cl.N=c1n(CCN2CCCCC2)c2ccccc2n1CC(O)c1ccc(Cl)c(Cl)c1 (stereo not shown)
Second: Cl.N=c1n(CCN2CCCC2)c2ccccc2n1CC(O)c1ccc(Cl)c(Cl)c1 (stereo not shown)
The “hERG current change (%, negative = inhibition) at 10uM” value of the first is lower: -105% for the first, -91.4% for the second.

Going from Cl.N=c1n(CCN2CCCCC2)c2ccccc2n1CC(O)c1cccc(Br)c1 (stereo not shown) to Cl.N=c1n(CCO)c2ccccc2n1CCN1CCCCC1, the “hERG current change (%, negative = inhibition) at 10uM” value rises from -63.2% to 6.77%.

Compared with CN(C)CCn1c(=N)n(CC(O)c2ccc(Cl)c(Cl)c2)c2ccccc21.Cl (stereo not shown), COc1ccc(C(O)Cn2c(=N)n(CCCN(C)C)c3ccccc32)cc1.Cl (stereo not shown) is higher in “hERG current change (%, negative = inhibition) at 10uM” value: -66.1% for the first, -13% for the second.

Compared with Cc1ccc2c(c1)N(CCC(=O)NCCCOC(C)C)C(=O)C(C)O2 (stereo not shown), CC(C)(C)NC(=O)CSc1nc2ccccc2c(=O)[nH]1 is higher in “hERG current change (%, negative = inhibition) at 10uM” value: -0.496% for the first, 11.7% for the second.

Going from O=C(CSc1nc(-c2ccc(F)cc2)cc(C(F)(F)F)n1)NCc1ccco1 to O=C(CN(Cc1ccco1)C(=O)c1cc(=O)[nH]c2ccccc12)Nc1ccccc1C(F)(F)F, the “hERG current change (%, negative = inhibition) at 10uM” value falls from 10.2% to -12%.

Compared with Oc1nc(-c2ccc(Br)cc2)n2ccncc12, COC(=O)c1ccc(-c2c(-c3ccccc3)ncc3cc(F)ccc23)cc1 is higher in “hERG current change (%, negative = inhibition) at 10uM” value: -8.14% for the first, 7.97% for the second.

Going from COc1ccc(CCNC(=O)c2cc3ccccn3n2)c(OC)c1OC to COCc1cc(C)nc2sc(C(=O)Nc3ccc(OC)cc3)c(N)c12, the “hERG current change (%, negative = inhibition) at 10uM” value rises from -3.41% to 12.5%.

First: COc1ccc(CN2CCN(CC(O)Cn3c4ccccc4c4ccccc43)CC2)cc1 (stereo not shown)
Second: CCOc1ccc(CN2CCN(CC(O)Cn3c4ccccc4c4ccccc43)CC2)cc1 (stereo not shown)
The “hERG current change (%, negative = inhibition) at 10uM” value of the first is lower: -75.2% for the first, -70.9% for the second.

Compared with Cl.OC(CN1CCNCC1)Cn1c2ccccc2c2ccccc21 (stereo not shown), OC(CN1CCOCC1)Cn1c2ccccc2c2ccccc21 (stereo not shown) is higher in “hERG current change (%, negative = inhibition) at 10uM” value: -6.23% for the first, 2.42% for the second.

Going from O=CN1CCN(CC(O)Cn2c3ccccc3c3ccccc32)CC1 (stereo not shown) to CC(=O)N1CCN(CC(O)Cn2c3ccccc3c3ccccc32)CC1 (stereo not shown), the “hERG current change (%, negative = inhibition) at 10uM” value rises from -23.6% to 7.81%.

First: CC1CCN(CC(O)Cn2c3ccccc3c3ccccc32)CC1 (stereo not shown)
Second: CN1CCN(CC(O)Cn2c3ccccc3c3ccccc32)CC1.O=C(O)C(=O)O (stereo not shown)
The “hERG current change (%, negative = inhibition) at 10uM” value of the first is lower: -54% for the first, 3.46% for the second.

Going from Cc1ccc(OCCN2CCN(CC(O)Cn3c4ccccc4c4ccccc43)CC2)cc1.O=C(O)C(=O)O (stereo not shown) to OC(CN1CCN(Cc2ccccc2)CC1)Cn1c2ccccc2c2ccccc21 (stereo not shown), the “hERG current change (%, negative = inhibition) at 10uM” value falls from -25.1% to -67.7%.

Compared with CSc1cc(C)[nH]c(=O)n1, CCC(C)n1c(=S)[nH]c2ccccc2c1=O (stereo not shown) is lower in “hERG current change (%, negative = inhibition) at 10uM” value: 7.05% for the first, -0.621% for the second.

First: CCOc1cc(S(=O)(=O)Nc2ccc(Cl)cn2)ccc1Cl
Second: O=C(CCS(=O)(=O)c1ccc(Br)cc1)NC1CCCC1
The “hERG current change (%, negative = inhibition) at 10uM” value of the first is lower: 5.67% for the first, 11.6% for the second.

Going from COc1ccccc1CN1CCCCC1C(=O)O (stereo not shown) to CC1CCN(C(=O)N2c3ccccc3Sc3ccccc32)CC1, the “hERG current change (%, negative = inhibition) at 10uM” value falls from 9.48% to -5.69%.

Going from O=C(CC12CC3CC(CC(C3)C1)C2)NC(=S)N1CCCCC1 to O=C(CN1CCCC1)Nc1sc2c(c1C(=O)Nc1ccc(Br)cc1)CCC2, the “hERG current change (%, negative = inhibition) at 10uM” value falls from 26.6% to -1.29%.

Going from CN(CC(=O)Nc1ccccc1Br)C(=O)c1ccccc1-c1nc2ccccc2s1 to O=C(CN(Cc1ccco1)C(=O)c1cc(=O)[nH]c2ccccc12)Nc1ccccc1Br, the “hERG current change (%, negative = inhibition) at 10uM” value falls from -26.3% to -53.5%.

First: CCN(CC)CC(O)CN1c2ccccc2Sc2ccccc21 (stereo not shown)
Second: CC1CCN(CC(O)CN2c3ccccc3Sc3ccccc32)CC1 (stereo not shown)
The “hERG current change (%, negative = inhibition) at 10uM” value of the first is higher: -25% for the first, -59.2% for the second.

First: COC(=O)c1ccccc1NC(=O)c1cnn2cccnc12
Second: C/C(NC(=O)c1ccccc1)=C1/C(=O)CC2C1C2(C)C (stereo not shown)
The “hERG current change (%, negative = inhibition) at 10uM” value of the first is higher: 13% for the first, 2.15% for the second.

First: CC(C)=CCOc1ccc2ccc(=O)oc2c1
Second: COc1ccc(NC(=O)c2c(NC(=O)CNCc3ccco3)sc3c2CCC3)cc1
The “hERG current change (%, negative = inhibition) at 10uM” value of the first is lower: -12.9% for the first, 17.8% for the second.

First: COC(=O)c1c(NC(=O)CCN2CCOCC2)sc2c1CCCC2
Second: CCOc1ccc(NC(=O)c2c(NC(=O)CNCCN3CCOCC3)sc3c2CCC3)cc1
The “hERG current change (%, negative = inhibition) at 10uM” value of the first is higher: -26% for the first, -69.3% for the second.

Compared with CCOc1ccc(NC(=O)c2c(NC(=O)CN3CCCC3)sc3c2CCC3)cc1, CCOc1ccc(NC(=O)c2c(NC(=O)CN3CCN(C)CC3)sc3c2CCC3)cc1 is lower in “hERG current change (%, negative = inhibition) at 10uM” value: -3.84% for the first, -72.7% for the second.
